Reference: PubChem BioAssay (Tox21)
A number with no mark means an inactive call. Results filed as inconclusive are left out. Entries that show only a call come without a potency. Active and inactive are the calls of the source. Unless noted, calls come from the whole dose curve; as a rule, active = well fitted curve in the direction sought with a large enough effect in the repeat runs; inconclusive = weak or mixed curves; inactive = no such curve, though single readings can be large; an effect the other way counts as inactive or inconclusive.

Key:
[1] = qHTS assay to identify small molecule agonists of the estrogen related receptor (ERR) signaling pathway from Tox21 library (AID 1224849; calls by dose curve; note: nearly all actives have a fitted effect of over 15% in size); details: ERR reporter cell line, ONE-Glo luciferase, 18 h; at 92.4 µM (top of the series) unless noted
In short: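 ERR reporter cells (NTP line) pre-incubated 6 hours at 37 C, then exposed to compounds for 18 hours at 37 C. ONE-Glo luciferase luminescence was read after 30 minutes at room temperature.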

[2] = qHTS RealTime-Glo MT Cell Viability Assay in HepG2 cells - 24 hour (AID 1224867); note: nearly all actives have a fitted effect of over 50% in size; note: potency is the fitted concentration of half-maximal effect
In short: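 Compound treatment began 5 h after plating HepG2 cells (600/well) with NanoLuc luciferase and prosubstrate. Plates stayed at 37 C for 40 h; luminescence was captured at six time points, 0 h through 40 h.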

[3] = qHTS RealTime-Glo MT Cell Viability Assay in HEK293 cells - 32 hour (AID 1224868); note: nearly all actives have a fitted effect of over 50% in size; note: potency is the fitted concentration of half-maximal effect
In short: (§1)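 Quantitative high-throughput screen of the Tox21 10K library in HEK293: cells and RealTime-Glo reagents plated together, compound added at 5 h, luminescence monitored through 40 h at 37 C.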

[4] = A CellTox Green Cytotoxicity Assay to monitor cytotoxicity in HEK293 cells - 0 hour (AID 1224869); note: nearly all actives have a fitted effect of over 50% in size; note: potency is the fitted concentration of half-maximal effect
In short: (§2)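 HEK293 cells, 600/well, were preincubated 5 hours and then exposed to compounds at 37 C for up to 40 hours. A cell-impermeant cyanine dye staining dead-cell DNA was read by fluorescence at 0, 8, 16, 24, 32 and 40 h time points.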

[5] = qHTS RealTime-Glo MT Cell Viability Assay in HepG2 cells - 40 hour (AID 1224870); note: nearly all actives have a fitted effect of over 50% in size; note: potency is the fitted concentration of half-maximal effect
In short: (§3)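 HepG2 cells (600/well) mixed with RealTime-Glo MT reagent, settled 5 h at 37 C/5% CO2 before compound addition. Nonlytic NanoLuc luminescence from viable-cell prosubstrate reduction read repeatedly during 40 h treatment at 37 C.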

[6] = A CellTox Green Cytotoxicity Assay to monitor cytotoxicity in HEK293 cells - 40 hour (AID 1224871); note: nearly all actives have a fitted effect of over 45% in size; note: potency is the fitted concentration of half-maximal effect
In short: as §2

[7] = qHTS RealTime-Glo MT Cell Viability Assay in HEK293 cells - 16 hour (AID 1224872); note: nearly all actives have a fitted effect of over 50% in size; note: potency is the fitted concentration of half-maximal effect
In short: as §1

[8] = qHTS RealTime-Glo MT Cell Viability Assay in HepG2 cells - 8 hour (AID 1224873); note: nearly all actives have a fitted effect of over 55% in size; note: potency is the fitted concentration of half-maximal effect
In short: as §3

[9] = qHTS RealTime-Glo MT Cell Viability Assay in HEK293 cells - 40 hour (AID 1224874); details: RealTime-Glo luminescence; max response: active compounds read low; note: nearly all actives have a fitted effect of over 50% in size; note: potency is the fitted concentration of half-maximal effect
In short: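 600 cells/well were plated with the nonlytic NanoLuc/prosubstrate reagent, pre-incubated 5 h, then given 23 nL of compound in DMSO. Incubation at 37 C for 40 h, with luminescence from viable-cell-reduced substrate read repeatedly from 0 h.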

[10] = A CellTox Green Cytotoxicity Assay to monitor cytotoxicity in HEK293 cells - 24 hour (AID 1224875); note: nearly all actives have a fitted effect of over 45% in size; note: potency is the fitted concentration of half-maximal effect
In short: as §2

## Cc1cc(C)c(O)c(C(C)(C)C)c1
[1]
  activity change, positive = activation: 1.52%
[2]
  Potency: inactive
[3]
  Potency: inactive
[4]
  Potency: inactive
[5]
  Potency: inactive
[6]
  Potency: 34.7 µM (active)
[7]
  Potency: inactive
[8]
  Potency: inactive
[9]
  max response: -8.82%
[10]
  Potency: 24.5 µM (active)

## C=CC(=O)O[C@H]1C[C@@H]2CC[C@@]1(C)C2(C)C
[1]
  activity change, positive = activation: 1.18%
[2]
  Potency: inactive
[3]
  Potency: inactive
[4]
  Potency: inactive
[5]
  Potency: inactive
[8]
  Potency: inactive
[9]
  max response: 3.56%
[10]
  Potency: inactive

## NC(=O)c1ccccc1Cl
[1]
  activity change, positive = activation: 3.13%
[2]
  Potency: inactive
[3]
  Potency: inactive
[4]
  Potency: inactive
[5]
  Potency: inactive
[6]
  Potency: inactive
[7]
  Potency: inactive
[8]
  Potency: inactive
[9]
  max response: -1.02%
[10]
  Potency: inactive

## S=C1NC=NC2N=CNC12 (centres undefined)
[1]
  activity change, positive = activation: -55.5%
[2]
  Potency: inactive
[3]
  Potency: 21.9 µM (active)
[4]
  Potency: inactive
[5]
  Potency: inactive
[6]
  Potency: inactive
[8]
  Potency: inactive
[9]
  Potency: 17.4 µM (active)
[10]
  Potency: inactive

## O=C1C=CC(=O)N1c1cccc(N2C(=O)C=CC2=O)c1
[1]
  activity change, positive = activation: -72.9%
[2]
  Potency: 15.5 µM (active)
[3]
  Potency: 9.77 µM (active)
[4]
  Potency: inactive
[5]
  Potency: 17.4 µM (active)
[7]
  Potency: 12.3 µM (active)
[8]
  Potency: 21.9 µM (active)
[9]
  Potency: 9.77 µM (active)

## CC/C(=C(/c1ccc(O)cc1)c1ccc(OCCN(C)C)cc1)c1ccccc1
[1]
  activity change, positive = activation: -77.3% [at 42.5 µM]
[2]
  Potency: 18.2 µM (active)
[3]
  Potency: 9.11 µM (active)
[4]
  Potency: inactive
[5]
  Potency: 12.9 µM (active)
[6]
  Potency: 20.4 µM (active)
[7]
  Potency: 12.9 µM (active)
[8]
  Potency: 28.8 µM (active)
[9]
  Potency: 8.12 µM (active)
[10]
  Potency: 25.7 µM (active)

## Cn1ccnc1
[1]
  activity change, positive = activation: 1.09%
[2]
  Potency: inactive
[3]
  Potency: inactive
[4]
  Potency: inactive
[5]
  Potency: inactive
[6]
  Potency: inactive
[7]
  Potency: inactive
[8]
  Potency: inactive
[9]
  max response: 9.06%
[10]
  Potency: inactive

## Nc1cc([N+](=O)[O-])ccc1Cl
[1]
  activity change, positive = activation: 1.59%
[2]
  Potency: inactive
[3]
  Potency: inactive
[4]
  Potency: inactive
[5]
  Potency: inactive
[6]
  Potency: inactive
[8]
  Potency: inactive
[9]
  max response: 0.705%
[10]
  Potency: inactive

## CC(Cc1ccc(O)c(O)c1)C(C)Cc1ccc(O)c(O)c1 (centres undefined)
[1]
  activity change, positive = activation: -42.5%
[2]
  Potency: 43.6 µM (active)
[3]
  Potency: 34.7 µM (active)
[4]
  Potency: inactive
[6]
  Potency: inactive
[8]
  Potency: 43.6 µM (active)
[9]
  Potency: 38.9 µM (active)
[10]
  Potency: inactive

## O=C1OC2(c3ccccc31)c1ccc(O)c(Br)c1Oc1c2ccc(O)c1Br
[1]
  activity change, positive = activation: -9.26%
[2]
  Potency: inactive
[3]
  Potency: inactive
[4]
  Potency: 6.16 µM (active)
[5]
  Potency: inactive
[10]
  Potency: 6.92 µM (active)

## CCCC(C)C=O (centres undefined)
[1]
  activity change, positive = activation: 4.95%
[2]
  Potency: inactive
[3]
  Potency: inactive
[4]
  Potency: inactive
[5]
  Potency: inactive
[6]
  Potency: inactive
[7]
  Potency: inactive
[8]
  Potency: inactive
[9]
  max response: 0.0424%
[10]
  Potency: inactive

## CCN(CC)c1ccc(C=O)c(O)c1
[1]
  activity change, positive = activation: -16.4%
[2]
  Potency: inactive
[3]
  Potency: inactive
[4]
  Potency: inactive
[5]
  Potency: inactive
[6]
  Potency: inactive
[7]
  Potency: inactive
[8]
  Potency: inactive
[9]
  max response: -15%
[10]
  Potency: inactive

## Nc1c(Br)cc([N+](=O)[O-])cc1Br
[1]
  activity change, positive = activation: -20.8%
[2]
  Potency: inactive
[3]
  Potency: inactive
[4]
  Potency: inactive
[5]
  Potency: inactive
[6]
  Potency: inactive
[7]
  Potency: inactive
[8]
  Potency: inactive
[9]
  max response: -23.8%
[10]
  Potency: inactive

## Cc1ccc2n[nH]nc2c1
[1]
  activity change, positive = activation: 4.26%
[2]
  Potency: inactive
[3]
  Potency: inactive
[4]
  Potency: inactive
[5]
  Potency: inactive
[6]
  Potency: inactive
[7]
  Potency: inactive
[8]
  Potency: inactive
[9]
  max response: -0.793%
[10]
  Potency: inactive

## N#Cc1nc(Cl)c(Cl)c(Cl)c1Cl
[1]
  activity change, positive = activation: -76.2%
[2]
  Potency: 24.5 µM (active)
[3]
  Potency: 2.19 µM (active)
[4]
  Potency: inactive
[5]
  Potency: 17.4 µM (active)
[6]
  Potency: 1.55 µM (active)
[7]
  Potency: 2.45 µM (active)
[9]
  Potency: 2.19 µM (active)

## O[Si](c1ccccc1)(c1ccccc1)c1ccccc1
[1]
  activity change, positive = activation: -39.7%
[2]
  Potency: inactive
[3]
  Potency: 38.9 µM (active)
[4]
  Potency: inactive
[5]
  Potency: inactive
[6]
  Potency: inactive
[8]
  Potency: inactive
[9]
  Potency: 38.9 µM (active)
[10]
  Potency: inactive

## CC/C=C(\C)C=O
[1]
  activity change, positive = activation: 5.99%
[2]
  Potency: inactive
[3]
  Potency: inactive
[4]
  Potency: inactive
[5]
  Potency: inactive
[6]
  Potency: inactive
[7]
  Potency: inactive
[8]
  Potency: inactive
[9]
  max response: 4.52%
[10]
  Potency: inactive

## O=C1CCCCCCCCCCCCCC1
[1]
  activity change, positive = activation: 1.09%
[2]
  Potency: inactive
[3]
  Potency: inactive
[4]
  Potency: inactive
[5]
  Potency: inactive
[6]
  Potency: 43.6 µM (active)
[7]
  Potency: inactive
[8]
  Potency: inactive
[9]
  max response: -11.7%
[10]
  Potency: 43.6 µM (active)

## Oc1ccc2c(c1)CCC2
[1]
  activity change, positive = activation: 7.55%
[2]
  Potency: inactive
[3]
  Potency: inactive
[4]
  Potency: inactive
[5]
  Potency: inactive
[6]
  Potency: inactive
[8]
  Potency: inactive
[9]
  max response: -3.07%
[10]
  Potency: inactive
